Test [1] concerns the target Estrogen receptor beta (Homo sapiens) (UniProt Q92731). Briefly: OT_ER_ERbERb_0480: Odyssey Thera (OT) 8-hour HEK293T Protein-Complementation Assay for Estrogen Receptor-beta/-beta Homodimer (AID 2283357).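 Also: active means signal gain over DMSO baseline.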 In outline:
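Fluorescence gain from complemented reporter fragments on ER-beta LBD homodimer in HEK293T was quantified against DMSO controls after 8 h treatment, fixation in 4% formaldehyde and Draq5 staining.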

The target in test [2] is Estrogen receptor (Homo sapiens) + Estrogen receptor beta (Homo sapiens) (UniProt P03372+Q92731). Briefly: OT_ER_ERaERb_1440: Odyssey Thera (OT) 24-hour HEK293T Protein-Complementation Assay for Estrogen Receptor-alpha/-beta Homodimer (AID 2283356).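 Also: heteromer of ER alpha and ER beta binding domains; hits raise reporter fluorescence and both agonists and antagonists give an increase.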 The method, boiled down:
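24 h exposure; HEK293T PCA cells with ERα/ERβ LBD fragments; signal rise in nuclear or whole-cell fluorescence over vehicle.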

Test [3] has as its target human Thyroid Receptor Alpha (TRa), THRA (gene 7067) (UniProt P10827). Put plainly: NVS_NR_hTRa_Antagonist: NovaScreen (NVS) Nuclear Receptor Binding Assay for human Thyroid Receptor Alpha Antagonism (TRa) (AID 2283362).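 Also: activity is loss of signal relative to DMSO baseline.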 The method, boiled down:
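In this biochemical format, receptor protein is dosed with chemical and read after 1 hour via AlphaLISA. Decreases from the DMSO baseline indicate antagonist activity; screening used 25 uM in duplicate before concentration-response confirmation.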

The target of test [4] is Androgen Receptor/SRC-1 Co-activator, AR (gene 367) (UniProt P10275). Briefly: OT_AR_ARSRC1_0960: Odyssey Thera (OT) 16-hour HEK293T Protein-Complementation Assay for Androgen Receptor/SRC-1 Co-activator (AID 2283353).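 Also: actives raise the signal above DMSO so potency reflects increased AR and SRC-1 complex.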 The method, boiled down: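 Sixteen-hour cell assay: Venus halves fused to AR and SRC-1 in HEK293T report binding. Images at 488/635 nm give an N/C ratio in the 488 nm channel over ≥400 cells, analysed as signal increase over DMSO.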
Sequence of Androgen Receptor/SRC-1 Co-activator, AR (gene 367) (P10275 whole entry, looked up, the tested form may be a part): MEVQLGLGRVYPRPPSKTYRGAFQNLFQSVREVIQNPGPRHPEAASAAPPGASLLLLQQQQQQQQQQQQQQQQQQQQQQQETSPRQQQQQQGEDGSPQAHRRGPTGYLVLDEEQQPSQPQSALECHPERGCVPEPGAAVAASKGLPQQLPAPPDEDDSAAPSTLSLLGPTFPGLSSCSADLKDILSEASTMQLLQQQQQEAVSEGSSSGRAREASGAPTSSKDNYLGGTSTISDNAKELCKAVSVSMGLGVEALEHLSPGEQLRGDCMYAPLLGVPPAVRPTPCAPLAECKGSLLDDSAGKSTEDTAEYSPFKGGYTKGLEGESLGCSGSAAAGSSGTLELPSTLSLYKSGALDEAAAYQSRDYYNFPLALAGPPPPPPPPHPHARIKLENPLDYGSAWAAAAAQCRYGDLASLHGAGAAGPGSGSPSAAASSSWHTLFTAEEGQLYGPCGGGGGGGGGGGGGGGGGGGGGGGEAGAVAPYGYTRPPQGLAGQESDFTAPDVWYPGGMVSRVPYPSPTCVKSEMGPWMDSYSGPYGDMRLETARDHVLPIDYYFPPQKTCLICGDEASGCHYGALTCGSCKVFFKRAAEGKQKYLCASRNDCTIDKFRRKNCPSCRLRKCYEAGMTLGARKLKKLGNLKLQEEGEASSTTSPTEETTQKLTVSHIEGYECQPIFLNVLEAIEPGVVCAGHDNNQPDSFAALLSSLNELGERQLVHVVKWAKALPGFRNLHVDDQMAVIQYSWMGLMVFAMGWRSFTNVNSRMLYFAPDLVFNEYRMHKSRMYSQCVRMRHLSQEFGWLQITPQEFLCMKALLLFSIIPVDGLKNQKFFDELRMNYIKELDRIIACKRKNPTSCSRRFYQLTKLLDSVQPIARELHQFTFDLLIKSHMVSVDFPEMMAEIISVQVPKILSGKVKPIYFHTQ

Test [5] shares this target. Put plainly: OT_AR_ARSRC1_0480: Odyssey Thera (OT) 8-hour HEK293T Protein-Complementation Assay for Androgen Receptor/SRC-1 Co-activator (AID 2283354).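 Also: hits raise the complementation signal above DMSO so AC50 marks enhancers.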 The method, boiled down: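 After 8 h dosing, stably expressing HEK293T cells with split-Venus AR/SRC-1 fusions were imaged (488, 635nm). The 488nm N/C ratio per image gave the endpoint, analysed in the positive direction against DMSO.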

For test [6], the target named is rat Mineralocorticoid Receptor (MR), Nr3c2 (gene 25672) (UniProt P22199). Put plainly: NVS_NR_rMR: NovaScreen (NVS) Nuclear Receptor Binding Assay for rat Mineralocorticoid Receptor (MR) (AID 2283355). The method, boiled down: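 Single-concentration duplicate screen (25 uM) of radioligand binding in adrenalectomized rat brain supernatant; scintillation detection 24 h after dosing. Positive and negative controls ran on each plate, and confirmed actives went to concentration-response.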
Sequence of rat Mineralocorticoid Receptor (MR), Nr3c2 (gene 25672) (P22199 whole entry, looked up): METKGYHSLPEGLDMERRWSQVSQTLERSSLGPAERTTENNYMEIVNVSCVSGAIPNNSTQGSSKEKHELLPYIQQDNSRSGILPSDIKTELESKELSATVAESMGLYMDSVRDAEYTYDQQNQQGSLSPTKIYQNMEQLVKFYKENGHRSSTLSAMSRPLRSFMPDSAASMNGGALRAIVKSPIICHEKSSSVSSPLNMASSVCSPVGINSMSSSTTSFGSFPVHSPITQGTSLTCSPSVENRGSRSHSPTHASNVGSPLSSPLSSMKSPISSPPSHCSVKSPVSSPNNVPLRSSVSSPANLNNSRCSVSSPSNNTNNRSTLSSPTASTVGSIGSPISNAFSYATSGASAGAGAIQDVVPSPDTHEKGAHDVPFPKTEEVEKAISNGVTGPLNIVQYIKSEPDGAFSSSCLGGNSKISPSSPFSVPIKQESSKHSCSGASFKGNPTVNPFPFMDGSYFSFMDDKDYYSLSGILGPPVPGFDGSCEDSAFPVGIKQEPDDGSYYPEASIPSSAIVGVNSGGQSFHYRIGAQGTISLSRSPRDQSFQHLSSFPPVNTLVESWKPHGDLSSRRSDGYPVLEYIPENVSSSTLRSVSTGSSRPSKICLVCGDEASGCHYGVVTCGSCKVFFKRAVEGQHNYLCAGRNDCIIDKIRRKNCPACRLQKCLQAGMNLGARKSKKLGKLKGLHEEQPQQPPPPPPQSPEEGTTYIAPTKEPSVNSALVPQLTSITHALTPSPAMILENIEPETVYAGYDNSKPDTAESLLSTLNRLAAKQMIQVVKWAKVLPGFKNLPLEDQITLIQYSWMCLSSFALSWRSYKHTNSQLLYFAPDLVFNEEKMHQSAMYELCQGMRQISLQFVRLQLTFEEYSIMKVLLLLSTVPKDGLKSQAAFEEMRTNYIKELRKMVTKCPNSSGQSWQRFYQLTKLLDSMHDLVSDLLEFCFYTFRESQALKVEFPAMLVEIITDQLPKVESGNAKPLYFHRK

Test [7] has as its target PGR (gene 5241) (UniProt P06401). Put plainly: NVS_NR_hPR: NovaScreen (NVS) Nuclear Receptor Binding Assay for human Progestron Receptor (PR) (AID 2283360).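 Also: active means loss of bound radioligand signal versus DMSO baseline.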 In outline:
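T47D-derived receptor preparation, cell-free, with tritiated or iodinated radioligand displacement measured by scintillation 18 h post-dosing. Single 25 uM duplicate screen, then concentration series; signal loss relative to DMSO.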

The target of test [8] is Retinoic acid receptor alpha (Homo sapiens) (UniProt P10276). Put plainly: NVS_NR_hRAR_Antagonist: NovaScreen (NVS) Nuclear Receptor Binding Assay for human Retinoic Acid Alpha Receptor Antagonism (RAR) (AID 2283358). The method, boiled down: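 Chemicals were first tested in duplicate at 25 uM, then actives in concentration series, in a cell-free TR-FRET antagonist binding format. Measurements were taken 2 hours after dosing and loss of signal was evaluated against DMSO controls.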
Sequence of Retinoic acid receptor alpha (Homo sapiens) (P10276 whole entry, looked up): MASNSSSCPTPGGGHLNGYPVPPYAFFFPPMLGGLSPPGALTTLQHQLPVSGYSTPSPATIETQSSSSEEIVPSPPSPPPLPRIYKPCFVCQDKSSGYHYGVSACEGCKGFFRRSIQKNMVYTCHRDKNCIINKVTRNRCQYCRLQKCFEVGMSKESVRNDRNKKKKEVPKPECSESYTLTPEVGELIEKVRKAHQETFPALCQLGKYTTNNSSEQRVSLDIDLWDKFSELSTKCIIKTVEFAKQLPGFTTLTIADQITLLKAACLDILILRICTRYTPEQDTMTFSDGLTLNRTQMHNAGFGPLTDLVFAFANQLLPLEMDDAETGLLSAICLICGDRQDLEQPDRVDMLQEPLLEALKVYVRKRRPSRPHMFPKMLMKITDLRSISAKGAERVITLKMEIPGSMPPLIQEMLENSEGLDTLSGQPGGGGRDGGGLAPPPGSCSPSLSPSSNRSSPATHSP

These results are taken from PubChem BioAssay (EPA / NIEHS).

Inconclusive results are not listed. Active and inactive are the calls of the source. The calls were made as follows: active = hit-call score of the fitted dose curve at least 0.9, where 1 is the maximum; inconclusive = response in the unintended direction; inactive = score below 0.9.

Sequence of Estrogen receptor beta (Homo sapiens) (Q92731 whole entry, looked up, the tested form may be a part): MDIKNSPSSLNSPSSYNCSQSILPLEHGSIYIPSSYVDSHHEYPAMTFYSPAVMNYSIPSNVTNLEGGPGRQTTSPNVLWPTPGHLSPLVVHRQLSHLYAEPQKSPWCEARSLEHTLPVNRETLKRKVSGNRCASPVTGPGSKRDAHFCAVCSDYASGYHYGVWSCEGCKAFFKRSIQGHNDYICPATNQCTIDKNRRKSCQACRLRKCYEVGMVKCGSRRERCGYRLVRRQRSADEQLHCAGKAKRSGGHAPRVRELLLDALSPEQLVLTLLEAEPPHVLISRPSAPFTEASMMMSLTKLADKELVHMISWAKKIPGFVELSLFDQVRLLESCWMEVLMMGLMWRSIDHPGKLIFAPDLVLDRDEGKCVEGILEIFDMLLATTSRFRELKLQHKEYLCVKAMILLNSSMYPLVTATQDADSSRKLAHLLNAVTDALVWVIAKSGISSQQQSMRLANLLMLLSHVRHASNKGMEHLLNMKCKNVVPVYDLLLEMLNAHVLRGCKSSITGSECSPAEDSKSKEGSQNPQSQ
Sequence of Estrogen receptor (Homo sapiens) + Estrogen receptor beta (Homo sapiens) (P03372 whole entry, looked up, the tested form may be a part): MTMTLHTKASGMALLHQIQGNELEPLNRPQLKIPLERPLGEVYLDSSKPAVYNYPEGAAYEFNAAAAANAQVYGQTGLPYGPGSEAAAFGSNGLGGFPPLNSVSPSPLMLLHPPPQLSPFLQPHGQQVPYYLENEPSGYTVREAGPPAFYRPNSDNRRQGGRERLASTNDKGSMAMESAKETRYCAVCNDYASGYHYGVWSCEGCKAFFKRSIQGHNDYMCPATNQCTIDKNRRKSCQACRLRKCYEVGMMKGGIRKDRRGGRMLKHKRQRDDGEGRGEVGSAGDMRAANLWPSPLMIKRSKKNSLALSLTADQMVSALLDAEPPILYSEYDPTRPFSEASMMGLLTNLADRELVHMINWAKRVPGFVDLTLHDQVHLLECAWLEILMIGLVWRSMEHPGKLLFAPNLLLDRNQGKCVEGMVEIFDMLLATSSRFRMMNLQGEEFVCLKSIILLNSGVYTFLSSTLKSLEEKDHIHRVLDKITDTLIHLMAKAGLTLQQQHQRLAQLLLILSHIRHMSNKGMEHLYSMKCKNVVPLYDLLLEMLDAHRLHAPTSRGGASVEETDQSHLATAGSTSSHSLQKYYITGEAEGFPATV
Sequence of Estrogen receptor (Homo sapiens) + Estrogen receptor beta (Homo sapiens) (Q92731 whole entry, looked up, the tested form may be a part): as the sequence (Q92731 whole entry, looked up, the tested form may be a part) above
Sequence of PGR (gene 5241) (P06401 whole entry, looked up): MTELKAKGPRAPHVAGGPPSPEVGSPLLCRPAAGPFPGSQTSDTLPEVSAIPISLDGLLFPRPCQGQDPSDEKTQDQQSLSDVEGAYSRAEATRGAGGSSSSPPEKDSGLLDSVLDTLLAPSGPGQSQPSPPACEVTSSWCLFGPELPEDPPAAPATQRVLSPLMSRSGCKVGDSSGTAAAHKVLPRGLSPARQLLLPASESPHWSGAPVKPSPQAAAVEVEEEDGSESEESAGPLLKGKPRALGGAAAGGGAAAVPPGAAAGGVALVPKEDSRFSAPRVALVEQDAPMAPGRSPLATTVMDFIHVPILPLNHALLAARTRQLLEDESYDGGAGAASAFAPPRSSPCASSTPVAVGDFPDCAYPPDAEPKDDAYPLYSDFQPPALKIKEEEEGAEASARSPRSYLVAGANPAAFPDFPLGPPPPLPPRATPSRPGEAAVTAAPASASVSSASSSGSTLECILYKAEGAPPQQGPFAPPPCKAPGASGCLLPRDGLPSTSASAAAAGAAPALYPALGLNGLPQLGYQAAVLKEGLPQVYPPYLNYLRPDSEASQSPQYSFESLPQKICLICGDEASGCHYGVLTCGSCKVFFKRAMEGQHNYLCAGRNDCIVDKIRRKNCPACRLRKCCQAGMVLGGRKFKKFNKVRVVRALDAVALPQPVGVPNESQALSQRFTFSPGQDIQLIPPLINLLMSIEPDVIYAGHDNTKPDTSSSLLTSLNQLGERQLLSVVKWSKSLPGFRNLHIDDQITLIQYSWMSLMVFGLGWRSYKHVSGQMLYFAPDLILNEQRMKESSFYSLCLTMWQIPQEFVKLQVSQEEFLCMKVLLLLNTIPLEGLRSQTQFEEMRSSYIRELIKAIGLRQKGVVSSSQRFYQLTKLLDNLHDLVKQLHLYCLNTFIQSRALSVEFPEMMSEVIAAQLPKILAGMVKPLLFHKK
Sequence of human Thyroid Receptor Alpha (TRa), THRA (gene 7067) (P10827 whole entry, looked up): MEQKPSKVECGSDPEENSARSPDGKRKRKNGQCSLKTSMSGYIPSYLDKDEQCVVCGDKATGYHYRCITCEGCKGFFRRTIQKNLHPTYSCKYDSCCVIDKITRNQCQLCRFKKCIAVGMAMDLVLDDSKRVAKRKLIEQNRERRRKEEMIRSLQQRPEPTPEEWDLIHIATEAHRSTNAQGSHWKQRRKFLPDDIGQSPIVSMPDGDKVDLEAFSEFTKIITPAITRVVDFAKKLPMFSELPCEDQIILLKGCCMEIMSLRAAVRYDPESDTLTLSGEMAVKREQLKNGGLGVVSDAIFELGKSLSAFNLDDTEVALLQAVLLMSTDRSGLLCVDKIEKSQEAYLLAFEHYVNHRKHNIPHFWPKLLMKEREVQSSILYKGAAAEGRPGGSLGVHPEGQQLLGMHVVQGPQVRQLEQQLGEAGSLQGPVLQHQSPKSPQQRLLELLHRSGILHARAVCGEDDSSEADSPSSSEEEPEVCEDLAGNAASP

Consider `CCC(=O)O[C@@H]1C[C@H]2CC[C@]1(C)C2(C)C`, for which the compound was classed as inactive in test [1].

The AC50 is the concentration at which the activity in the assay is half-maximal. On to `O=C(Nc1ccc2c(O)c(N=Nc3ccc(N=Nc4ccc(S(=O)(=O)O)cc4)cc3)c(S(=O)(=O)O)cc2c1)c1ccccc1`, for which the result in test [2] and in test [1] was inactive. Moreover, the AC50 in test [3] was 9.08 µM (active).

Regarding `CC(=O)O[C@H]1C[C@@H]2CC[C@@]1(C)C2(C)C`, the call in test [4] and in test [1] was inactive.

Consider `CCOC(=O)[C@@H](C)Oc1ccc(Oc2nc3ccc(Cl)cc3o2)cc1`, for which the outcome in test [4], in test [5] and in test [1] was inactive.

As for `Oc1c(Cl)cc(Cl)c(Cl)c1Cc1c(O)c(Cl)cc(Cl)c1Cl`, the result in test [6] and in test [7] was inactive.

Regarding `CC(C)CCCCCCc1ccc(OCCOCCO)cc1`, the outcome in test [4] was inactive. The values for the AC50 in test [2] and in test [1] were 36.5 µM (active) and 38.6 µM (active), respectively.

Turning to `O=C(c1ccccc1)C(O)c1ccccc1` (stereo unspecified), in test [1], the compound was called inactive.

For `C[C@H]1O[C@@H](O[C@H]2[C@@H](O)C[C@H](O[C@H]3[C@@H](O)C[C@H](O[C@H]4CC[C@@]5(C)[C@H](CC[C@@H]6[C@@H]5C[C@@H](O)[C@]5(C)[C@@H](C7=CC(=O)OC7)CC[C@]65O)C4)O[C@@H]3C)O[C@@H]2C)C[C@H](O)[C@@H]1O`, the AC50 in test [4] was 0.118 µM (active). In addition, the compound was classed as inactive in test [5] and in test [1].

Take `CCCCCCCCC=CCCCCCCCC1=NCCN1CCO`: the AC50 in test [4] is 15.7 µM (active); in test [5], 23.3 µM (active); in test [8], 25 µM (active). Also, the result in test [1] was inactive.

As to `C=C(C)C(=O)OCCOC1CC2CC1C1C=CCC21` (stereo unspecified), the call in test [1] was inactive.

For `CC1CCC(C(C)C)C(O)C1` (stereo unspecified), the outcome in test [4], in test [5] and in test [1] was inactive.

Take `CC(=O)CC(=O)Nc1ccccc1`: the outcome in test [6] was inactive.

`CN(C)c1cccc(O)c1`: in test [1], the call was inactive.

With `BrCc1cccc(Oc2ccccc2)c1`, the compound was classed as inactive in test [4] and in test [5]. Also, in test [1], the AC50 is 60.7 µM (active).
